Experimental data taken from PubChem BioAssay (NCATS).
Records with an inconclusive call do not appear. Calls of active or inactive are those of the source. Calls come from the whole dose curve; as a rule, active = well fitted inhibition curve with a large enough effect; inconclusive = small, poorly fitted or top-dose-only effect; inactive = no such curve, though single readings can be large or run the other way.

Assay: Primary qHTS for small molecule stabilizers of the endoplasmic reticulum resident proteome: Secreted ER Calcium Modulated Protein (SERCaMP) assay (AID 1508630)
Details: SH-SY5Y GLuc-SERCaMP (Gaussia luciferase released on ER calcium loss) secretion, thapsigargin, luminescence; series mostly up to 38.4 µM; activity change, negative = inhibition: at the top concentration
Procedure, shortened: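 The SH-SY5Y reporter protocol was run at 3 concentrations up to 38.3 uM (primary) or 11 concentrations (follow-up): 16 h compound, 100 nM thapsigargin for 4 h, then extracellular luciferase luminescence.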
% is set by controls: 0 for no effect and ±100 for the full control effect.

| Compound | activity change, negative = inhibition |
| --- | --- |
| COC(=O)C1=COC(O[C@H]2OC(CO)[C@H](O)C(O)C2O)[C@H]2C1C(=O)C[C@@H]2C (stereo not given in full) | -4.03% (inactive) |
| C/C=C(\C)C(=O)O[C@H]1CC(C)=C2C(=O)C=C(C)C2[C@@H]2OC(=O)[C@@](C)(OC(=O)C=C(C)C)C21 (stereo not given in full) | 30.2% (inactive) |
| O=c1ccc2ccc(O[C@@H]3O[C@H](CO)[C@@H](O)[C@H](O)[C@H]3O)c(O)c2o1 | -7.86% (inactive) |
| COc1cc2c(cc1OC)C(c1ccccc1)=NCC2 | 20.2% (inactive) |
| C/C=C/c1ccc(OC(C)[C@@H](O)c2ccc(O)c(OC)c2)c(OC)c1 (stereo not given in full) | 12.4% (inactive) |
| C[C@@H](CN(C)C[C@H]1C(=O)O[C@@H]2C[C@@]3(C)CCC[C@]4(CO4)C3CC21)[C@H](O)c1ccccc1 (stereo not given in full) | -14.7% (inactive) |
| CC(C)=CCn1cnc2c1c(=O)n(C)c(=O)n2C | -24.8% (inactive) |
| C/C(Nc1ccc2oc(=O)ccc2c1)=C1/C(=O)CC2[C@@H]1C2(C)C (stereo not given in full) | 34% (inactive) |
| CC(=O)OC[C@@]1(O)C[C@@]23CC[C@@H]4c5ccoc5CC[C@@]4(C)[C@@H]2CCC1C3 | 27.1% (inactive) |
| O=C(O)c1c(C(=O)O)c2ccccc2[nH]c1=O | -23.7% (inactive) |
| COC(=O)/C(=C1/OC(=O)C(c2ccccc2)=C1O)c1ccccc1 | 14.6% (inactive) |
| C[C@@H]1CC[C@H]2[C@H](C)[C@H]3CC[C@H]4C5[C@@H](O)CC6=CC(=O)CC[C@]6(C)[C@H]5C[C@H]4C3C(=O)N2C1 (stereo not given in full) | -22.9% (inactive) |
| Cc1nc2[nH]c(=O)[nH]c(=O)c2[nH]1 | -28.5% (inactive) |
| CC1NC(C(=O)O)Cc2c1[nH]c1ccccc21 (stereo not given) | 6.01% (inactive) |
| COc1cc(CCNC(C)=O)c(C(=O)/C=C/c2cccc(OC)c2OC)cc1OC | -19.6% (inactive) |
| Cc1cn(C2OC[C@@H](O)[C@@H]2CO)c(=O)[nH]c1=O (stereo not given in full) | -0.822% (inactive) |
| O=C1c2ccccc2-n2c1nc1ccccc1c2=O | 3.55% (inactive) |
| C[C@@H]1C(=O)CC2C(C)(C)CCC[C@]2(C)[C@@]1(O)CCc1ccoc1 (stereo not given in full) | 36.1% (inactive) |
| O=c1cc(-c2cc3ccccc3oc2=O)c2ccc(O)cc2o1 | -21.8% (inactive) |
| C/C=C(\C)C(=O)O[C@H]1C[C@@]2(C)CCC(C(C)C)C2(O)CC[C@@]1(C)O (stereo not given in full) | 34.9% (inactive) |

| Compound | activity change, negative = inhibition |
| --- | --- |
| CN(C)C(=O)OC1=C(c2ccccc2)Sc2ccccc2-n2cccc21 | 8.35% (inactive) |
| COc1cc(C(=O)Oc2ccc3c(OC)c4ccoc4nc3c2OC)cc(OC)c1OC | -5.66% (inactive) |
| Cn1c(=O)c(-c2ccccc2)c(O)c2ccccc21 | -26.6% (inactive) |
| Cc1cc(O)c(C)c2c1CC[C@H]1[C@H](C)C(=O)O[C@H]21 | -9.68% (inactive) |
| CN1CCN(c2ccc(Nc3c4ccccc4nc4ccccc34)cc2)CC1 | 293% (inactive) |
| COc1cc(C/C=C\c2ccccc2)c(OC)cc1O | -4.11% (inactive) |
| CCCCCCCCCCCCCCCC(=O)C1=C(O)C(CO)OC1=O (stereo not given) | -2.77% (inactive) |
| C=C1CCC2[C@](C)(CO)[C@H](O)CC[C@@]2(C)[C@@H]1C/C=C1/C(=O)OC[C@H]1O (stereo not given in full) | 2.56% (inactive) |
| C[n+]1ccc(/C=C/c2ccc3ccccc3c2)cc1 | 4.42% (inactive) |
| COc1ccccc1C1OC(=O)CC1C(=O)OC[C@@H]1CCCN2CCCCC12 (stereo not given in full) | 4.32% (inactive) |
| O=C(O)C(O)C(O)(Cc1ccc(O)cc1)C(=O)O (stereo not given) | -22.1% (inactive) |
| COc1cccc(C(=O)CC2c3c(c(Br)c4c(c3OC)OCO4)CCN2C)c1 (stereo not given) | -10.9% (inactive) |
| CC1=C(C(=O)O)N2C(=O)[C@@H](NC(=O)[C@H](N)C3=CCC=CC3)[C@@H]2SC1 | 1.97% (inactive) |
| CC1CCC2=C1C[C@H](C(C)(C)O)CC[C@@H]2C (stereo not given in full) | -3.16% (inactive) |
| CC1=CC(=O)C2=C(C)C[C@H](OC(=O)Cc3ccccc3)C3[C@H](OC(=O)[C@H]3C)C12 (stereo not given in full) | -23.7% (inactive) |
| COC(C)C(C(=O)OCC1=CCN2CC[C@H](O)[C@@H]12)C(C)C (stereo not given in full) | -14% (inactive) |
| C[C@H]1OC(=O)CC[C@@H]2[C@]1(C)CCC1[C@@]2(C)CC[C@@]2(C)C3CC(C)(C)CC[C@]3(CO)CC[C@]12C (stereo not given in full) | -10.2% (inactive) |
| C=C[C@]1(C)Cc2occ(C)c2C[C@H]1C(=C)C(=O)O | 0.56% (inactive) |
| CC1(O)/C=C\C=C(\CO)C2CC(C)(C)C2(O)CC1 (stereo not given) | -28.2% (inactive) |
| CC(C)C1=CC2=CC[C@H]3[C@](C)(C(=O)O)CCC[C@]3(C)C2CC1 (stereo not given in full) | -2.83% (inactive) |
